In PubChem BioAssay (NCATS):
Results filed as inconclusive are left out. A call without a number means that no potency is given here. Activity calls are given as the source filed them. Calls follow the shape of the dose curve; as a rule, active = well fitted curve in the direction sought with a large enough effect; inconclusive = small, poorly fitted or top-dose-only effect, or another doubt; inactive = no such curve, though single readings can be large; an effect the other way counts as inactive or inconclusive.

Legend:
[1] = biological target: Glutaminase kidney isoform, mitochondrial (Homo sapiens) (UniProt O94925); assay: qHTS for Inhibitors of Glutaminase (GLS): LOPAC Validation (AID 624146); also: nearly all actives have a fitted effect of over 60% in size; also: potency is read from the fitted curve at half-maximal effect
In short: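 Enzyme dispensed in phosphate buffer (45 mM, pH 8.2, 0.02% Tween-20), compounds pinned in, then 1 mM L-glutamine solution and the glutamate oxidase–HRP–Amplex Red mix added; fluorescence read immediately and again after 30 min at room temperature.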

[2] = qHTS of Trypanosoma Brucei Inhibitors: LOPAC Validation (AID 624147)
In short: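 Screened from lowest to highest concentration, compounds were pinned into TbPYK/substrate mixtures, and ADP (130 uM final) was added. Plates sat at room temperature for 45 min prior to Kinase-Glo Plus detection by luminescence.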

[3] = biological target: Glucagon-like peptide 1 receptor (Homo sapiens) (UniProt P43220); assay: qHTS of GLP-1 Receptor Agonists: LOPAC Validation (AID 624148);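 also: higher luminescence signal means agonism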
In short: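 HEK293 cells stably co-expressing a cAMP-responsive luciferase reporter and a hypersensitive GLP-1R were plated 12 h at 37 °C and exposed to compounds for 4-6 hr at 37 °C, 5% CO2. Luminescence was read 12 min after adding detection reagent.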

[4] = qHTS of Nrf2 Activators: LOPAC Validation (AID 624149)
In short: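 ARE reporter activation measured in AREc32 firefly luciferase cells after 24 hr compound exposure; Steady-Glo luminescence.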

[5] = HTS Assay for Allosteric Antagonists of the Human D2 Dopamine Receptor: Hit Validation in HTRF (AID 624455);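 also: stable D1 dopamine receptor cell line scored for blocking the D1 response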
In short: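 Signal from an HTRF read-out in D1-expressing stable cells gave hit activity as inhibition of the D1 response.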

[6] = biological target: Arylsulfatase A (Homo sapiens) (UniProt P15289); assay: qHTS screen for enhancers of Arylsulfatase A (ASA1): LOPAC Validation Assay (AID 720538); also: potency is read from the fitted curve at half-maximal effect
In short: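 SV40-transformed fibroblasts from an MLD patient (ASA-I179S) were treated with compound for 48 h at 37 C. They were then lysed with 0.5 mM pNCS substrate (final) for 14 h at room temperature and stopped with NaOH; signal read by fluorescence (Ex 525/Em 598 nm), with increase denoting enhanced activity.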

[7] = qHTS for compounds that reverse cellular toxicity of Amyloid beta (A-beta) peptide in yeast: LOPAC Validation Assay (AID 720559)
In short: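 Yeast expressing toxic A-beta grown with pinned compounds at 30 C for 48 hr. Growth measured as absorbance at 600 nm; data normalized to DMSO and to an equimolar FeCl3/clioquinol mixture as positive control.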

[8] = qHTS for Activators of Parkin Expression: LOPAC Validation Assay (NLuc Reporter) (AID 720572)
In short: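 Neuronal line stably carrying a FLuc/NLuc coincidence reporter under the Parkin promoter, seeded 24 h, then dosed in 7-point series for 24 h at 37 C. NLuc luminescence read after FLuc; normalized to DMSO and positive control (100%).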

[9] = qHTS for Activators of Parkin Expression: LOPAC Validation Assay (FLuc Reporter) (AID 720573)
In short: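 Neuronal cell line stably expressing FLuc/NLuc coincidence reporter under the Parkin promoter, 1,500 cells/well, dosed 24 h after seeding in 7-point series for 24 h at 37 C. FLuc luminescence read; normalized to DMSO and positive control (100%).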

Glutaminase kidney isoform, mitochondrial (Homo sapiens), sequence (O94925 whole entry, looked up, canonical isoform): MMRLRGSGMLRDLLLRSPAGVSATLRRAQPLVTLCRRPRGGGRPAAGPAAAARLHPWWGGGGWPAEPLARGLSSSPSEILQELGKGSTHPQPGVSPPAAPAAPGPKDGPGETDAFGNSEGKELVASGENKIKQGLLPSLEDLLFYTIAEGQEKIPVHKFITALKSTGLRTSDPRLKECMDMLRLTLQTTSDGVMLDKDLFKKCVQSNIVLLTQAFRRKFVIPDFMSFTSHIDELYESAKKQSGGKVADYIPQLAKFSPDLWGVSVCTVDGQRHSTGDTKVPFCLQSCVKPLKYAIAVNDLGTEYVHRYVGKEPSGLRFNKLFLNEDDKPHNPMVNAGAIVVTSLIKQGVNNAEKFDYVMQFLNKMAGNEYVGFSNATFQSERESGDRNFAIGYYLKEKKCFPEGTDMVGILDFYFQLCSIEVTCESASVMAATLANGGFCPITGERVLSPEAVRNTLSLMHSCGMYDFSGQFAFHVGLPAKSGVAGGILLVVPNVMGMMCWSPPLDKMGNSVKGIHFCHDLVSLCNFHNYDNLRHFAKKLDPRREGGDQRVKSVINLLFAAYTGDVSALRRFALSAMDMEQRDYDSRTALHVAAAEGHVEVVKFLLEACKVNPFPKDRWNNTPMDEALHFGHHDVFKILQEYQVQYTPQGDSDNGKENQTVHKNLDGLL
Glucagon-like peptide 1 receptor (Homo sapiens), sequence (P43220 whole entry, looked up): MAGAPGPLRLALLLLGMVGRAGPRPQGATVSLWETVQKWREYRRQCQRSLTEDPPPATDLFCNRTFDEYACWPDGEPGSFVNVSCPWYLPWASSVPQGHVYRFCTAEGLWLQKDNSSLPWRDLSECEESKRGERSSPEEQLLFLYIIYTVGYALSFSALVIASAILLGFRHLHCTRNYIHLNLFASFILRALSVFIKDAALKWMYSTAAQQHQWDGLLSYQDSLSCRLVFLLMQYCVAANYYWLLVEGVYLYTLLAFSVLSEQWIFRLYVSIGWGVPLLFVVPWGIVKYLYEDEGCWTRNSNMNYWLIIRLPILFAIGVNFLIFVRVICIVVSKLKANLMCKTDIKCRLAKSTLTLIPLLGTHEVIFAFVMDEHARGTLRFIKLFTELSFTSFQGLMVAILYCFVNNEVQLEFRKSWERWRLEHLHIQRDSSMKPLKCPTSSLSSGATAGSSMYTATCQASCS
Arylsulfatase A (Homo sapiens), sequence (P15289 whole entry, looked up): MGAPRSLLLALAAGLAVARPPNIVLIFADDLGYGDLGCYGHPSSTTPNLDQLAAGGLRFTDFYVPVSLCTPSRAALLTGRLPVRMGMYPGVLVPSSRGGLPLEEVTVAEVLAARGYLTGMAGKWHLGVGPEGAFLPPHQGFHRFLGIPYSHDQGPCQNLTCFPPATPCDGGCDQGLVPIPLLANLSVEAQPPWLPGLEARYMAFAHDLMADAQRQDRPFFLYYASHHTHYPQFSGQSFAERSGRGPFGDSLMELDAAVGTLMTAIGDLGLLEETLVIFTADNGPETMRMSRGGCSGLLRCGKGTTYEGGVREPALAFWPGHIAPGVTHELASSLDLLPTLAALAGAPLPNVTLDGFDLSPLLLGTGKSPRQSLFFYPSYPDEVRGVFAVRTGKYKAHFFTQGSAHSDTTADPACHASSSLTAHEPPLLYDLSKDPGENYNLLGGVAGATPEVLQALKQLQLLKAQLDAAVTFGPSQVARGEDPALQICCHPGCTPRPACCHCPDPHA

Row | SMILES | Potency [1] | Potency [2] | outcome [3] | Potency [4] | Potency [5] | Potency [6] | outcome [7] | Potency [8] | outcome [9]
1 | NC(=O)COc1c(F)cc(SCCNS(=O)(=O)c2ccccc2)cc1F | inactive | inactive | inactive | inactive | inactive | inactive | inactive | inactive | inactive
2 | CC(N)Cc1c[nH]c2ccc(O)cc12 (stereo not drawn) | 794 nM (active) | inactive | inactive | inactive | inactive | 9530 nM (active) | inactive | inactive | inactive
3 | CNc1ccc2oc(C[C@H]3O[C@@]4(CC[C@H]3C)O[C@H]([C@H](C)C(=O)c3ccc[nH]3)[C@H](C)C[C@H]4C)nc2c1C(=O)O | 3550 nM (active) | inactive | inactive | inactive | inactive | inactive | inactive | inactive | inactive
4 | CCCn1c(C)c(C(=O)c2ccc3ccccc3c2)c2ccccc21 | inactive | inactive | inactive | inactive | inactive | inactive | inactive | inactive | inactive
5 | C[N+](C)(C)CC#CCOC(=O)Nc1cccc(Cl)c1 | inactive | inactive | inactive | inactive | inactive | inactive | inactive | inactive | inactive
6 | CC(C)NP(=O)(NC(C)C)OP(=O)(NC(C)C)NC(C)C | inactive | inactive | inactive | inactive | inactive | inactive | inactive | inactive | inactive
7 | CCCC[N+]1(C)C2CC(OC(=O)[C@H](CO)c3ccccc3)CC1C1OC12 (stereo partly drawn) | inactive | inactive | inactive | inactive | inactive | inactive | inactive | inactive | inactive
8 | CN1CCc2cc(O)cc3c2[C@H]1Cc1ccc(O)c(O)c1-3 | 2240 nM (active) |  | inactive | inactive |  |  | inactive | inactive | inactive
9 | CC(N)Cc1c[nH]c2ccc(OCc3cccs3)cc12 (stereo not drawn) | inactive | inactive | inactive | inactive | inactive |  | inactive | inactive | inactive
10 | CN(N=O)c1cc(O)ccc1O | 1780 nM (active) |  | inactive | inactive | inactive | inactive | inactive | inactive | inactive
11 | CCCN1CCC[C@@H](c2cccc(O)c2)C1 | inactive | inactive | inactive | inactive |  | inactive | inactive | inactive | inactive
12 | N=C(N)c1ccc(CS(=O)(=O)F)cc1 | inactive | inactive | inactive | inactive | inactive |  | inactive | inactive | inactive
13 | CC(N)[C@H](O)c1ccc(O)c(O)c1 (stereo partly drawn) | inactive | inactive |  | inactive | inactive |  | inactive | inactive | inactive
